This is a sample that favours compounds with a hit; in the whole collection about 2.8% have one here.
PP1 counter: PP1-alpha phosphatase inhibitors, primary screen, counter-screen for PP5 inhibitor project, biochemical, fluorescence, OMFP substrate, single point. AID 2235, 2010. purified PP1alpha. Serine/threonine-protein phosphatase PP1-alpha catalytic subunit (Homo sapiens), P62136. 0.9% of 320,000 active. inhibition, % at 6.7 µM;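 active = inhibition above the mean inhibition of all tested compounds plus 3 SD, computed separately for each screening campaign, cut at about 15% in these data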
IDE inh: human IDE inhibitors in live cells, primary screen, fluorescence polarization, HEK cells, FAbetaB substrate | Insulin-degrading enzyme (Homo sapiens), P14735 | FAbetaB cleavage | inhibition, % at 5.59 µM | 0.41% of 320,000 active | AID 434962, 2010;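 active = percent inhibition above the average of all tested compounds plus 3 SD, set per screening campaign, cut at about 16% in these data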;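 also: IDE supplied by intact live HEK cells; FP after avidin binding of uncleaved biotin substrate so inhibition keeps polarization high; 0% = DMSO wells and 100% = 60 µM reference IDE inhibitor Ii1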
IDE cell activ: human IDE activators in live cells, primary screen, fluorescence polarization, HEK cells, FAbeta-B substrate; Insulin-degrading enzyme (Homo sapiens), P14735; AID 493087, 2011; FAbeta-B cleavage; 0% vehicle, 100% cell-free pure enzyme wells; activation, % at 5.96 µM; 0.073% of 340,000 active;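 active = activation above the mean of all tested compounds plus 3 SD, set per screening campaign, cut at about 17% in these data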
SKKanGAS inh: S. pyogenes SKKanGAS growth inhibitors in kanamycin, primary screen, streptokinase expression inhibitor project, SKKanGAS strain, BacTiter-Glo luminescence; 6 h; inhibition, % at 7.5 µM; 1.3% of 300,000 active;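 active = mean replicate score, as percent of positive control median, at least 50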;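 also: strain carries kanamycin resistance gene driven by streptokinase promoter and grows in 40 µg/ml kanamycin; loss of luminescence reflects streptokinase promoter inhibition or plain growth inhibition; 0% = median of DMSO wells and 100% = positive control at its reference dose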
Exocytosis inh: LAMP-1 surface exposure blockers, TALL-104 cells – cell-based, flow cytometry, MLPCN library, primary screen. TALL-104 LAMP-1 surface exposure; cells stimulated with thapsigargin and PMA. inhibition, % at 10 µM. 0.66% of 360,000 active;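 active = inhibition above about 55%, limit read from the data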
PP5 primary: PP5 phosphatase inhibitors, primary screen, biochemical, fluorescence; Serine/threonine-protein phosphatase 5 (Homo sapiens), P53041; purified PP5c, OMFP substrate fluorescence; inhibition, % at 6.7 µM; 0.18% of 320,000 active; AID 1987, 2009;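 active = inhibition above the campaign's mean inhibition across all tested compounds plus 3 SD, cut at about 9.5% in these data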;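 also: 0% = DMSO only and 100% = 100 µM cantharidin control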
Target sequence (P53041 whole entry, looked up): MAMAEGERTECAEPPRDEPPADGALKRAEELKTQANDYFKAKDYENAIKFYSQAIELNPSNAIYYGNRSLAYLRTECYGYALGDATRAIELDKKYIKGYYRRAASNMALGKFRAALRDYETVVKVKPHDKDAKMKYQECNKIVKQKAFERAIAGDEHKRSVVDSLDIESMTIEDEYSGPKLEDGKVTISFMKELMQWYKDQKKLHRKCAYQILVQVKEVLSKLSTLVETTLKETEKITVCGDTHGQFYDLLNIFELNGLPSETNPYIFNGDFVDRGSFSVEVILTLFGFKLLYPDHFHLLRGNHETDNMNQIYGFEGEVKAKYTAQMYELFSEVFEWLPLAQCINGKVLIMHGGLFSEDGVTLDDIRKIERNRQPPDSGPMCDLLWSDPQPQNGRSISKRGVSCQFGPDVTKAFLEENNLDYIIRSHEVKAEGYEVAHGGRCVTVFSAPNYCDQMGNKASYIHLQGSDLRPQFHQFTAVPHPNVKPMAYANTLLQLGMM
* hit, by the source's call; x = no result given.

SMILES | PP1 counter | IDE inh | IDE cell activ | SKKanGAS inh | Exocytosis inh | PP5 primary
Cc1ccc(NCc2cccc(B(O)O)c2)cc1 | x | x | 3 | x | -4 | x
C/C(CC(=O)Nc1ccc(OCc2ccccc2)cc1)=N\NC(=O)C(=O)Nc1ccccc1C | 16* | -2 | 1 | 0 | -3 | 0
Cc1ccc(C)c(N2CCN(C(=S)Nc3ccc4nc(N5CCN(C)CC5)cc(C)c4c3)CC2)c1 | 1 | -8 | 22* | -3 | 34 | 1
CC(=O)Oc1ccc(/C=N/NC(=O)c2ccc(N(C)S(=O)(=O)c3ccccc3)cc2)cc1 | 0 | 6 | 0 | 6 | 94* | 3
COc1ccccc1N=Nc1nc(-c2ccccc2)c(-c2ccccc2)[nH]1 | 5 | 3 | -1 | 67* | 3 | 4
CCCCCCCCCc1nc2sc3c(c2c(=O)n1NC(=O)c1ccccc1[N+](=O)[O-])CC(C)(C)OC3 | -3 | 0 | -2 | 65* | 1 | 2
S=C(Nc1ccc(Cl)cc1)NC1CCN(Cc2ccccc2)CC1 | 1 | 4 | -1 | -1 | 69* | 2
COc1ccccc1-c1cnc(C(O)c2ccc(CN3CCCCC3)cc2)[nH]1 (centres undefined) | x | x | x | x | -1 | x
O=C(Cn1nnc(-c2ccccc2)n1)N/N=C/c1cccc([N+](=O)[O-])c1O | 0 | -3 | x | 90* | 5 | 0
Clc1ccc2c(c1)C(N1CCNCC1)Cc1ccccc1S2 (centres undefined) | 14 | 2 | 8 | 17 | 73* | 1
CCCCN(CCCC)C(=S)N/N=C/c1c(C)[nH]n(-c2ccccc2)c1=O | -2 | 1 | 3 | 88* | 6 | 0
O=C(c1cccc(Cl)c1)N1CCC(=O)N([C@H](COCc2cccc(Cl)c2)Cc2ccccc2)CC1 | x | x | x | x | 26 | x
CC(C)(C)OC(=O)N1CCCC(C(=O)Nc2ccc(C(=O)NCCc3ccccc3)cc2)C1 (centres undefined) | x | x | 3 | x | 5 | x
Cc1ccc(C(=O)Cc2ccccc2)cc1 | x | x | -3 | x | -2 | x
COc1ccc(C(=O)N2CCC(c3ccccc3)CC2)c(OC)c1OC | 1 | -4 | 2 | 1 | 0 | -1
COc1ccccc1C(=O)NNC(=S)NC(=O)c1cc(OC)c(OC)c(OC)c1 | -2 | 0 | 8 | 80* | 8 | -1
COc1ccc(N/C=C2\CCc3ccccc3C2=O)cc1 | 4 | 9 | -5 | 20 | 48 | -1
CCOC(=O)c1c(CN(C)C)n(-c2ccccc2)c2cc(Br)c(OC)cc12 | 2 | 3 | -6 | -4 | -1 | 0
COc1ccc(C(=O)NC(=S)NNC(=O)c2ccco2)cc1 | 12 | 2 | -3 | 53* | -4 | 0
O=C(CCNC(=O)c1ccc(Cl)cc1)NCC(c1ccco1)N1CCCC1 (centres undefined) | x | x | 2 | x | -4 | x
CCOC(=O)c1c(-c2ccc(OC)cc2)csc1/N=C/C1=C(O)CCCC1=O | 5 | 3 | -4 | 57* | -2 | 3
CC(OC(=O)Cc1n[nH]c(=O)c2ccccc12)C(=O)Nc1ccc(Cl)cn1 (centres undefined) | -1 | 5 | 3 | 68* | -1 | 3
CC(C)(C)c1ccccc1NC(=O)CN1C(=O)NC(Cc2ccccc2)C1=O (centres undefined) | 5 | 7 | 0 | -19 | -16 | -2
Cn1cc(C(=O)c2ccc(Cl)cc2Cl)cc1C(=O)N/N=C(\N)COc1cccc(C(F)(F)F)c1 | 11 | 5 | -9 | 59* | -3 | 7
COc1cc(Nc2c3ccccc3nc3ccccc23)cc(OC)c1OC | 4 | -4 | 3 | -3 | 7 | 2
SMILES | PP1 counter | IDE inh | IDE cell activ | SKKanGAS inh | Exocytosis inh | PP5 primary
COC(=O)C1=C(C)N(Cc2ccco2)C(=O)/C1=C\c1ccc([N+](=O)[O-])cc1 | 1 | 8 | 0 | 19 | 92* | 1
CCOC(=O)CC(=O)CSc1nc(-c2ccccc2)cc(-c2ccccc2)c1C#N | 17* | 2 | 4 | 5 | -3 | 1
Cc1cc(O)c(C=O)c2c1C(=O)Oc1c(CO)c(O)c3c(c1O2)C(O)OC3=O (centres undefined) | 36* | -1 | 2 | x | -2 | 2
O=C(NC1CCCCC1)C(c1ccncc1)N(Cc1ccc(F)cc1)C(=O)c1ccccn1 (centres undefined) | 0 | -4 | 2 | 0 | -2 | -2
CC[n+]1c(/C=C/Nc2ccccc2)sc2ccccc21 | 0 | 7 | 3 | 4 | -3 | 3
CCn1cc(C(=O)O)c(=O)c2cc(F)c(N3CCNCC3)nc21 | x | x | 6 | x | 0 | x
c1ccc2c(Nc3nc4c(s3)CCCC4)cccc2c1 | 3 | -3 | 0 | 57* | 0 | 1
CN1CCN(C(c2ccc(F)cc2)c2ccc3cccnc3c2O)CC1 (centres undefined) | x | x | 0 | x | -1 | x
CSc1ccc(CN2CCC(C)(Oc3ccc(F)cc3)C2)cc1 (centres undefined) | x | x | x | x | 15 | x
Cc1ccc(S(=O)(=O)N2CCC3(CC2)OCCO3)cc1 | -2 | -1 | 0 | 1 | -7 | 0
COc1cc(C(=O)NNC(=O)c2ccc3c(c2)OCCO3)cc(OC)c1OC | x | -2 | 4 | x | -6 | x
OCCN1CCN(c2nc(NCc3ccco3)c3ccccc3n2)CC1 | -1 | 6 | 4 | -7 | 2 | 4
Cc1cccc(C)c1NC(=O)c1csc(COCCO)n1 | x | x | x | x | -7 | x
Cc1cccc2c1N(CCCOc1ccccc1)C(=O)C2=O | 17* | -8 | 1 | -5 | 40 | 2
Cc1cccc(OCC(=O)NCCCNC(=O)c2cnccn2)c1 | 0 | 1 | 3 | 6 | 10 | 1
Cc1ccc(N=Nc2ccc(O)c3ncccc23)cc1 | 9 | 1 | -5 | 109* | -3 | 5
CCOc1ccc(S(=O)(=O)Nc2cc(Sc3ncn[nH]3)c3oc(=O)sc3c2)cc1 | 16* | 8 | x | 23 | x | 1
O=C(O)CCCn1c(O)c(C=C2N=c3ccccc3=N2)sc1=S | -2 | -5 | 6 | 5 | 5 | -1
CN(Cc1ccc(OC(F)F)cc1)Cc1nc2c(Br)cc(Br)cc2c(=O)[nH]1 | 2 | 9 | -6 | 62* | -4 | 4
Nc1ccn([C@@H]2O[C@H](CNCC3=CCOc4ccc(O)cc43)[C@@H](O)[C@H]2O)c(=O)n1 | x | x | x | x | 1 | x
O=C(/C=C/c1ccc(-c2ccccc2[N+](=O)[O-])o1)c1ccc(F)cc1 | -1 | -3 | -3 | -11 | 80* | 4
O=C(Cc1ccc(S(=O)(=O)N2CCOCC2)s1)Nc1cc(C(F)(F)F)ccc1N1CCCC1 | 0 | -4 | 3 | 4 | 5 | 2
O=C1/C(=N\S(=O)(=O)c2cccs2)C([n+]2cccc(Cc3ccccc3)c2)=C([O-])c2ccccc21 | 3 | -11 | x | 106* | 12 | 5
